Assay results as given in PubChem BioAssay (NCATS).
Values joined by “and” are separate entries in the source; they are usually repeats but may differ in a detail not shown here. Equal entries are not always repeated. Records with an inconclusive call do not appear. Active and inactive are the calls of the source. Unless noted, calls follow the shape of the full dose curve.

What was measured:
[1] = molecular target: Peroxisome proliferator-activated receptor delta (Homo sapiens) (UniProt Q03181); assay: qHTS assay for small molecule agonists of peroxisome proliferator-activated receptor delta signaling (AID 588534);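 also: 0% = DMSO basal wells and 100% = positive control agonist at 10 µM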
Chain of Peroxisome proliferator-activated receptor delta (Homo sapiens) (Q03181 whole entry, looked up): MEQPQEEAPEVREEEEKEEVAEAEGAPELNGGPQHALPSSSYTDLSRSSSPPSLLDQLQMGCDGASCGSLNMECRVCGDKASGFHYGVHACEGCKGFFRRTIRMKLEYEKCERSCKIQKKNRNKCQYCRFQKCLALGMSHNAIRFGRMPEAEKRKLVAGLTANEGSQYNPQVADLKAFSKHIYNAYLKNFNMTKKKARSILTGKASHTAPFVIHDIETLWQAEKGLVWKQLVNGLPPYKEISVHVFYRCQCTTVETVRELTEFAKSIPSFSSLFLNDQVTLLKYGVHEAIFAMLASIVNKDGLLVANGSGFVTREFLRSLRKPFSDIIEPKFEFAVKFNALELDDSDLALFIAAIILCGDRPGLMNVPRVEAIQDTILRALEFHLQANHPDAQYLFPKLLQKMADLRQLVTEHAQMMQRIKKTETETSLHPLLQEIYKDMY
Outline: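 Cell-based beta-lactamase reporter assay run in agonist mode: cells seeded and incubated 5 hrs at 37 C, compounds added and incubated 18 hrs at 37 C. CCF4 dye fluorescence read after 2 hrs at RT; EC50 and efficacy from Hill fits.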

[2] = Primary qHTS for inhibitors of SARS-S pseudo-typed particle cell entry (AID 1479145); conditions: outcome: dose series up to 57.1 µM unless noted; also: nearly all actives have a fitted effect of over 45% in size; as to activity change, negative = inhibition: % is scaled to controls: 0 for no effect and ±100 for the full control effect
[3] = Primary qHTS for Huh7 cytotoxicity: counterscreen for inhibitors of MERS-S pseudotyped particle cell entry (AID 1479147); conditions: outcome: dose series up to 57.1 µM unless noted; as to activity change, negative = cytotoxicity: % is scaled to controls: 0 for no effect and ±100 for the full control effect
[4] = Primary qHTS for inhibitors of MERS-S pseudo-typed particle cell entry (AID 1479149); conditions: outcome: dose series up to 57.1 µM unless noted; also: nearly all actives have a fitted effect of over 60% in size
[5] = Primary qHTS for Vero E6 cytotoxicity: counterscreen for inhibitors of SARS-S pseudo-typed particle cell entry (AID 1479150); conditions: outcome: dose series up to 57.1 µM unless noted
[6] = Cytotoxicity counterscreen for inhibitors of SARS-CoV-2 cell entry (AID 1645845); conditions: outcome: dose series up to 57.1 µM unless noted; also: nearly all actives have a fitted effect of over 50% in size
Outline: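 48 h compound treatment (after 1 h preincubation), HEK293-ACE2 cells, 37 C/5% CO2; ATP luminescence endpoint; normalized to cell wells and media blanks.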

[7] = Primary qHTS to identify inhibitors of SARS-CoV-2 cell entry (AID 1645846); conditions: SARS-CoV-2 pseudovirus cell entry assay, luminescence; activity change, negative = inhibition: at 57.1 µM (top of the series) unless noted; also: nearly all actives have a fitted effect of over 45% in size
Outline: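 Luminescence readout (Bright-Glo luciferase) 48 h after pseudoparticle addition. HEK293-ACE2 cells, 1500/well; compound pre-incubation 1 h; Normalized to spike PP and bald PP.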

[8] = molecular target: Glutathione peroxidase 1 (Homo sapiens) (UniProt P07203); assay: Primary qHTS Assay for Inhibitors of Recombinant Selenoprotein Glutathione Peroxidase 1 (GPX1) (AID 1845191; active = well fitted curve in the direction sought with a large enough effect; an effect the other way counts as inactive or inconclusive; also: nearly all actives have a fitted effect of over 65% in size)
Chain of Glutathione peroxidase 1 (Homo sapiens) (P07203 whole entry, looked up): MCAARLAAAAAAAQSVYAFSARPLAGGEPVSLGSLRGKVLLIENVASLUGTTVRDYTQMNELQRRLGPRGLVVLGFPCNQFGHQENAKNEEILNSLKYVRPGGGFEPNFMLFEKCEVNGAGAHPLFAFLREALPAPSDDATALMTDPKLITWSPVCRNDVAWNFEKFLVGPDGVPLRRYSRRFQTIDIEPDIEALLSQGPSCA
Outline: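 10 nM GPX1 + cpd, 30 min RT; start w/ 1 mM GSH, 0.5 mM cumene hydroperoxide, 0.5 mM NADPH, 100 nM GR, 0.01% BSA; buffer 50 mM Tris-HCl pH 7.5, 2 mM EDTA, 150 mM NaCl; Fl 340/450, 0 & 15 min.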

[9] = molecular target: Phospholipid hydroperoxide glutathione peroxidase GPX4 (Homo sapiens) (UniProt P36969); assay: Primary qHTS Assay for Inhibitors of Recombinant Selenoprotein Glutathione Peroxidase 4 (GPX4) (AID 1845192; active = well fitted curve in the direction sought with a large enough effect; an effect the other way counts as inactive or inconclusive; also: nearly all actives have a fitted effect of over 65% in size)
Chain of Phospholipid hydroperoxide glutathione peroxidase GPX4 (Homo sapiens) (P36969 whole entry, looked up): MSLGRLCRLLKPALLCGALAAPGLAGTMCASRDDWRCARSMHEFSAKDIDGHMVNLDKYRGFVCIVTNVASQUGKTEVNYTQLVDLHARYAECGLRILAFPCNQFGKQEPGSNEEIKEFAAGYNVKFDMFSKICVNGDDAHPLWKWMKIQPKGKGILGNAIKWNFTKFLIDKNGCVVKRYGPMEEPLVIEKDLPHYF
Outline: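 NADPH consumption, followed by fluorescence at 340/450 nm between 0 and 15 min, reports GPX4 activity via coupled glutathione reductase (100 nM). Enzyme 200 nM was pre-exposed to compound 30 min; 0.5 mM cumene hydroperoxide and 1 mM GSH served as substrates.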

[10] = KB-8-5-11 P-gp reporter qHTS against the NCATS DSHEA and TCM libraries (AID 1919977; active = well fitted curve in the direction sought with a large enough effect; an effect the other way counts as inactive or inconclusive; also: 0% is about no effect)
Outline: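 P-gp-overexpressing KB-8-5-11 cells (500/well) were plated in colchicine-free DMEM with 10% FBS, attached ~4 h, then exposed to substance titrations for ~72 h at 37C. Viability was read by CellTiter-Glo luminescence.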

[11] = VSVG counterscreen qHTS to identify inhibitors of SARS-CoV-2 cell entry (AID 1645847); also: % is scaled to controls: 0 for no effect and ±100 for the full control effect; nearly all actives have a fitted effect of over 65% in size
Outline: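 HEK293-ACE2 cells (Expi293F stably expressing human ACE2) were pretreated with compound for 1 h at 37 °C, then infected with MLV-based VSV-G pseudotyped particles for 48 h. Luciferase luminescence was normalized to VSV-G PP and bald PP wells.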

[12] = molecular target: Bile acid receptor (Homo sapiens) (UniProt Q96RI1); assay: qHTS assay for small molecule agonists of farnesoid X receptor signaling (AID 588527); conditions: HEK293T FXR-UAS-bla, beta-lactamase ratio, 16 h; stronger effect = higher value;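 also: 0% = vehicle basal and 100% = reference agonist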
Chain of Bile acid receptor (Homo sapiens) (Q96RI1 whole entry, looked up): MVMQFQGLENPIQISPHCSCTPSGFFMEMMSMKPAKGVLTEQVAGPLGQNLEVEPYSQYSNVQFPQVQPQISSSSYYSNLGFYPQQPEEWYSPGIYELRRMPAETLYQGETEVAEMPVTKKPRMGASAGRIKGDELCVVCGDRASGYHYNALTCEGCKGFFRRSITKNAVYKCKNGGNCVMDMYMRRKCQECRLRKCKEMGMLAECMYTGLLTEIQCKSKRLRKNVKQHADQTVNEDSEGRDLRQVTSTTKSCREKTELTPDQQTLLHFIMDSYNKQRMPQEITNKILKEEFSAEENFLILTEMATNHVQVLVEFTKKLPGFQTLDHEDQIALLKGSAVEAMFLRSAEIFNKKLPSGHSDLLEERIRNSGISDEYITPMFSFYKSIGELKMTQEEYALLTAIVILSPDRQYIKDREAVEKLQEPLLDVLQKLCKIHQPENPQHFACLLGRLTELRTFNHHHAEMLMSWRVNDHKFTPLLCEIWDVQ
Outline: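 Read-out: beta-lactamase reporter fluorescence with CCF4 substrate in GeneBLAzer FXR-UAS-bla HEK293T cells, after 16 h compound exposure at 37 C. Response scaled between DMSO basal (0%) and chenodeoxycholic acid at 100 uM (100%).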

[13] = qHTS profiling of the MIPE4 collection as inhibitors of Plasmodium falciparum (3D7) proliferation (AID 743344; call rule not given here;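 also: scaled between DMSO vehicle wells and 0.29 µM artemisinin as full inhibition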); conditions: P. falciparum 3D7 in erythrocytes, SYBR Green DNA fluorescence, 72 h; at 28.5 µM (top of the series)
Outline: (§1)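 Erythrocytes infected with P. falciparum (0.3% parasitemia, 2.5% hematocrit) incubated with compounds 72 h at 37 C, 5% CO2. Lysis with saponin/Triton buffer containing SYBR Green I, overnight at room temperature in the dark; DNA fluorescence (485/535 nm) normalised to 0.29 uM artemisinin and DMSO.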

[14] = qHTS profiling of the MIPE4 collection as inhibitors of Plasmodium falciparum (DD2) proliferation (AID 743345; call rule not given here); conditions: P. falciparum Dd2 in erythrocytes, SYBR Green DNA, 72 h; at 28.5 µM (top of the series)
Outline: as §1

[15] = qHTS profiling of the MIPE4 collection as inhibitors of Plasmodium falciparum (DD2) proliferation (Rep 2) (AID 743346; call rule not given here); conditions: P. falciparum Dd2 in erythrocytes, SYBR Green DNA, 72 h; at 28.5 µM (top of the series)
Outline: as §1

[16] = molecular target: ATP-dependent 6-phosphofructokinase (Trypanosoma brucei brucei) (UniProt O15648); assay: qHTS Assay to Find Inhibitors of T. brucei phosphofructokinase: hit validation (AID 492961; active = well fitted curve in the direction sought with a large enough effect; an effect the other way counts as inactive or inconclusive;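 also: luminescence reports ADP formed as PFK phosphorylates fructose-6-phosphate with ATP; % is scaled to controls: 0 for no effect and ±100 for the full control effect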)
Chain of ATP-dependent 6-phosphofructokinase (Trypanosoma brucei brucei) (O15648 whole entry, looked up): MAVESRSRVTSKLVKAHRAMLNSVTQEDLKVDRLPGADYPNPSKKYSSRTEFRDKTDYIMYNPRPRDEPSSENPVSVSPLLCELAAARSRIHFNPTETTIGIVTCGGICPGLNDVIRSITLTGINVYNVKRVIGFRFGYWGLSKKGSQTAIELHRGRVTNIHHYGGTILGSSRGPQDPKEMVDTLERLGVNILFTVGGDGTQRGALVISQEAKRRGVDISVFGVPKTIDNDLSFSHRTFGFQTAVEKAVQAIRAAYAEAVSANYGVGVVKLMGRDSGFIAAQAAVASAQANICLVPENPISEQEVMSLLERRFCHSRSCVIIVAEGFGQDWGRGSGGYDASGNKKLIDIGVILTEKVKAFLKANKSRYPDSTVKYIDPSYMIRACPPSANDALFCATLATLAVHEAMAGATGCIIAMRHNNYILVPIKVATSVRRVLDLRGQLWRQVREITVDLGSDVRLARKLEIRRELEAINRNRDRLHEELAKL
Outline: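 ADP-Glo luminescence read-out of ADP formed by 1.25 nM PFK from 0.1 mM ATP and 0.5 mM F6P (TEA pH 8.0, 45 min, RT). Compounds titrated; activity normalized to no-enzyme and full-enzyme controls.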

[17] = molecular target: Alpha-galactosidase (Coffea arabica) (UniProt Q42656); assay: Counterscreen for Glucocerebrosidase Inhibitors: qHTS Assay for Coffee Bean alpha-Galactosidase at pH 5.9 (AID 998; active = well fitted curve in the direction sought with a large enough effect; an effect the other way counts as inactive or inconclusive;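 also: plate controls were uninhibited enzyme for no effect and no-enzyme basal signal for full effect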)
Chain of Alpha-galactosidase (Coffea arabica) (Q42656 whole entry, looked up): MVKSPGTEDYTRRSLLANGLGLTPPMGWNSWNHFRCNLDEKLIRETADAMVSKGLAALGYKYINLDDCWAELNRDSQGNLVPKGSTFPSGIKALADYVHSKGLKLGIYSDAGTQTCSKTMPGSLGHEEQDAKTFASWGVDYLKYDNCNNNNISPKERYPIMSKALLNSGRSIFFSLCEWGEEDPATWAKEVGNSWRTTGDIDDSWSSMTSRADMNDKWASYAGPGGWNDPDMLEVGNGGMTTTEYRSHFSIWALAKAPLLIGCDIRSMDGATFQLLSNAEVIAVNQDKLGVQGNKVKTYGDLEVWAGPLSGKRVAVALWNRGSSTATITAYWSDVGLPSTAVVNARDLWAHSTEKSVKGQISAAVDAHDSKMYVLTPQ
Outline: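 Compounds were titrated from 0.7 nM to 77 uM against green coffee bean alpha-galactosidase (2 nM) using 80 uM fluorogenic 4-methylumbelliferyl substrate. After 20 min at room temperature, reactions were stopped at pH 10 and read by fluorescence.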

[18] = Validation screen for inhibitors of Lassa infection (AID 463096); also: % is scaled to controls: 0 for no effect and ±100 for the full control effect
[19] = molecular target: Glucocorticoid receptor (Homo sapiens) (UniProt P04150); assay: qHTS assay for small molecule agonists of glucocorticoid receptor signaling (AID 588532; active = well fitted curve in the direction sought with a large enough effect in the signal ratio, with a control signal flat; the % refers to the signal ratio;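 also: 100% = dexamethasone at 0.1 µM and 0% = DMSO only wells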); conditions: HeLa MMTV-bla, beta-lactamase ratio, agonist, 18 h; stronger effect = higher value; percent of dexamethasone control, DMSO zero
Chain of Glucocorticoid receptor (Homo sapiens) (P04150 whole entry, looked up): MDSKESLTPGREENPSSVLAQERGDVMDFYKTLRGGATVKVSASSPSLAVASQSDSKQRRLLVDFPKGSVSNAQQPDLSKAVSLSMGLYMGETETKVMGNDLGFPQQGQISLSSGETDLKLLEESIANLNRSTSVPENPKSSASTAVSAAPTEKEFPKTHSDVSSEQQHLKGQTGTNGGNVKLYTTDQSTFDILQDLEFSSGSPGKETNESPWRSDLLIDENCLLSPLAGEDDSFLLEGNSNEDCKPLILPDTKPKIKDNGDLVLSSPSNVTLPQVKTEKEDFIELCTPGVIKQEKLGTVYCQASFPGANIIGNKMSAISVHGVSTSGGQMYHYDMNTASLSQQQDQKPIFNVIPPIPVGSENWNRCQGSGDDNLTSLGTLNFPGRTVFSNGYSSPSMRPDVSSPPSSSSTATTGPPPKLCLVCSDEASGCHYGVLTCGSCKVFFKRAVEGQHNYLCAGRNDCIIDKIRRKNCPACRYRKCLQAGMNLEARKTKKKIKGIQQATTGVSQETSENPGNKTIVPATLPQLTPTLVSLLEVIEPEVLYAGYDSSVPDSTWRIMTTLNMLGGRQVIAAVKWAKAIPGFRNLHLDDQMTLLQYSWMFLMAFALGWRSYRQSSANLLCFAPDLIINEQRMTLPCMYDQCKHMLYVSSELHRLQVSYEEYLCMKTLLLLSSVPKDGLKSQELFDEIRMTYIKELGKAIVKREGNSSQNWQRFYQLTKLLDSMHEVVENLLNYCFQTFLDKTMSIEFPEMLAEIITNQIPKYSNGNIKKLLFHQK
Outline: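 Agonist-mode qHTS: GRE-driven beta-lactamase in HeLa cells exposed 18 h to titrated compounds (up to 92 uM), then CCF4 ratio read after 2 h at RT; Hill-fitted EC50, efficacy relative to 0.1 uM dexamethasone.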

[20] = molecular target: Vitamin D3 receptor (Homo sapiens) (UniProt P11473); assay: qHTS assay for small molecule agonists of vitamin D receptor signaling (AID 588543);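 also: 0% = DMSO basal and 100% = reference agonist control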
Chain of Vitamin D3 receptor (Homo sapiens) (P11473 whole entry, looked up): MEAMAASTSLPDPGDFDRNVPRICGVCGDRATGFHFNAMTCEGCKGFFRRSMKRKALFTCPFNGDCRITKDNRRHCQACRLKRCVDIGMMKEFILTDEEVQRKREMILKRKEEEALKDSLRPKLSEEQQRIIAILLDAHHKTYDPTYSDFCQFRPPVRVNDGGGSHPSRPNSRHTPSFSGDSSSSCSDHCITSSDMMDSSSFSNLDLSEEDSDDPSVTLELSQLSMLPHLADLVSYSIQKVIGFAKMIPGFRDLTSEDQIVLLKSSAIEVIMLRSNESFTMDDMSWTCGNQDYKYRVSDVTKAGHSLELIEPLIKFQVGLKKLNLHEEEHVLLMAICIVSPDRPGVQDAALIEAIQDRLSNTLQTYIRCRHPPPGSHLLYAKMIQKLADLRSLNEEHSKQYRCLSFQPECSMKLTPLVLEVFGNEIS
Outline: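 GeneBLAzer VDR-UAS-bla HEK293T cells in 2% charcoal-stripped FBS medium were dosed with compound titrations for 16 h at 37 °C; CCF4 β-lactamase readout (405 nm ex, 460/530 nm em). EC50 and efficacy from Hill fits, normalized to 50 nM calcitriol (100%) and DMSO (0%).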

[21] = qHTS assay for small molecule agonists of retinoid X receptor alpha signaling (AID 588544); conditions: HEK293T RXRa-UAS-bla, beta-lactamase reporter, 18 h; 530 nm emission;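 as to activation: 0% = DMSO basal wells and 100% = reference agonist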
[22] = molecular target: Retinoic acid receptor RXR-alpha (Homo sapiens) (UniProt P19793); assay: as above
Chain of Retinoic acid receptor RXR-alpha (Homo sapiens) (P19793 whole entry, looked up): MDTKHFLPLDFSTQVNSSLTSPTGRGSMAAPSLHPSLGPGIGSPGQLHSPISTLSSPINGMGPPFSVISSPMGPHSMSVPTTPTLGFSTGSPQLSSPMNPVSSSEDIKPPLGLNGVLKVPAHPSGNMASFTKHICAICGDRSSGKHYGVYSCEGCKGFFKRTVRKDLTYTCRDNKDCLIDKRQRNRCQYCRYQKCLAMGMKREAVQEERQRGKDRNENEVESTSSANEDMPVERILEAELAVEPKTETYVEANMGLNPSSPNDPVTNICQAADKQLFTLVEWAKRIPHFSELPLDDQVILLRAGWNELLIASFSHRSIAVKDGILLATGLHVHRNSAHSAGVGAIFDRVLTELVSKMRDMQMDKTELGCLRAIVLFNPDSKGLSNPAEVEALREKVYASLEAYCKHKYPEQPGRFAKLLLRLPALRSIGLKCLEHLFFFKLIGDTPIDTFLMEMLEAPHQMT

[23] = molecular target: Thyroid hormone receptor beta (Homo sapiens) (UniProt P10828); assay: qHTS assay for small molecule agonists of thyroid hormone receptor beta signaling (AID 588545);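 also: 0% = DMSO only and 100% = 10 nM T3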
Chain of Thyroid hormone receptor beta (Homo sapiens) (P10828 whole entry, looked up): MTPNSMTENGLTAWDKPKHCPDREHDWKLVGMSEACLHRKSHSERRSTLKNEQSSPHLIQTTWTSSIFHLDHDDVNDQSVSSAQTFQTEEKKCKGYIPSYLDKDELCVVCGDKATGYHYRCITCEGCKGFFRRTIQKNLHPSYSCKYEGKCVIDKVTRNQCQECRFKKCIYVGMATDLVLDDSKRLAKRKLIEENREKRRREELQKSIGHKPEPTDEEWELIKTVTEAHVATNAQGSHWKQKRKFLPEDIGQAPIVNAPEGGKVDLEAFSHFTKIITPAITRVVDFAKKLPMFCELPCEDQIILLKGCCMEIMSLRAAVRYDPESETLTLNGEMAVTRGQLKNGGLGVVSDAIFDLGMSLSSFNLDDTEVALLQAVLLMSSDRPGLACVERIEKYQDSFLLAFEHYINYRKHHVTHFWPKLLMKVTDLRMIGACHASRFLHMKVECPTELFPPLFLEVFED
Outline: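 Compounds were tested as agonists in TR-UAS-bla-GripTite HEK 293 cells. After 18 hrs at 37 C, CCF4 substrate was added and fluorescence read after 2 hrs at room temperature.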

[24] = molecular target: Luciferin 4-monooxygenase (Photinus pyralis) (UniProt P08659); assay: Biochemical firefly luciferase enzyme assay for NPC (AID 624030; active = well fitted curve in the direction sought with a large enough effect; an effect the other way counts as inactive or inconclusive;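 also: purified P. pyralis luciferase at 10 nM with luciferin and ATP substrate; 0% = DMSO and -100% = full luciferase inhibition by PTC124 control; nearly all actives have a fitted effect of over 70% in size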)
Chain of Luciferin 4-monooxygenase (Photinus pyralis) (P08659 whole entry, looked up): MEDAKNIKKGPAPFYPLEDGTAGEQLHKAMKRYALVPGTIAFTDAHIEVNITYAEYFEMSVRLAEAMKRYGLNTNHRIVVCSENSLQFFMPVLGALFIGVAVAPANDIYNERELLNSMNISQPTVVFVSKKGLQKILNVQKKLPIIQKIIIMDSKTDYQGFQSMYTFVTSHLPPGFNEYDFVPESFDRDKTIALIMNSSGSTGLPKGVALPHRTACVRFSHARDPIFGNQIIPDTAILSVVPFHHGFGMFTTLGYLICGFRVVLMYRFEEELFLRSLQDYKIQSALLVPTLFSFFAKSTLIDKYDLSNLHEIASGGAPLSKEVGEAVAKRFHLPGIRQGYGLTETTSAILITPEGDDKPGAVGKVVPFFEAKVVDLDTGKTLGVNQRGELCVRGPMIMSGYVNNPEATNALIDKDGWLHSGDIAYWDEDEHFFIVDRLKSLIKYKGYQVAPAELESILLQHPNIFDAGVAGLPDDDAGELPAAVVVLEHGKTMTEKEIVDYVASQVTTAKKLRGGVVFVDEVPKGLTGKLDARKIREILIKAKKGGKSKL
Outline: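 Direct inhibition of firefly luciferase enzyme (10 nM final, 50 mM Tris Acetate) assessed by luminescence within 5 minutes. Percent activity scaled between DMSO and PTC124 positive control, with concentration-effect curves classified by fit quality and response.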

[25] = qHTS assay for small molecule agonists of the antioxidant response element (ARE) signaling pathway (AID 651741; active = well fitted activation curve with a large enough effect in the signal ratio; the % refers to the signal ratio; also: % of control where 0% means no effect)
Outline: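 Seeding 2,000 ARE-bla HepG2 cells per well preceded a 5 h incubation at 37 C/5% CO2 and a 16 h compound exposure at 37 C. Beta-lactamase reporter activity was then quantified by fluorescence after 2 h with LiveBLAzer B/G FRET substrate.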

O=C(O)[C@H](O)[C@@H](O)[C@H](O)[C@H](O)CO
inactive: outcome [1] | Potency [2] | Potency [3] | Potency [4] | Potency [5] | Potency [6] | Potency [7]

CC1(C)S[C@@H]2[C@H](N)C(=O)N2[C@@H]1C(=O)O
inactive: outcome [2] inactive [at 5.34 µM] | outcome [3] inactive [at 5.34 µM] | outcome [4] inactive [at 5.34 µM] | outcome [5] inactive [at 5.34 µM] | outcome [6] inactive [at 5.25 µM] | activity, negative = inhibition [8] 1.27% [at 4.49 µM] | outcome [9] inactive [at 4.52 µM]

CC/C=C\C/C=C\C/C=C\C/C=C\C/C=C\C/C=C\CCC(=O)O
3.74%: activity change, negative = inhibition [7]
inactive: Potency [2] | Potency [3] | Potency [4] | Potency [5] | Potency [6] | Potency [10]

C=C[C@H]1CN2CC[C@H]1C[C@H]2[C@H](O)c1ccnc2ccccc12
inactive: Potency [2] | Potency [3] | Potency [4] | Potency [5] | Potency [6] | Potency [8] | Potency [9]

Cc1ncc(COP(=O)(O)O)c(C)c1O
-31.2%: activity change, negative = inhibition [7]
inactive: Potency [2] | Potency [3] | Potency [4] | Potency [5] | Potency [6] | Potency [10]

CCCCOc1ccc(C[N+]2(C)C3CCC2CC(OC(=O)[C@H](CO)c2ccccc2)C3)cc1 (stereo not given in full)
-21.1%: activity change, negative = inhibition [7]
inactive: Potency [2] | Potency [3] | Potency [4] | Potency [5] | Potency [6] | Potency [9]

CCN(C)C(C)C(O)c1ccccc1 (stereo not given)
-6%: activity change, negative = inhibition [7]
inactive: Potency [2] | Potency [3] | Potency [4] | Potency [5] | Potency [6] | Potency [8] | Potency [9]

CCCCCCCCCCCCCCCCCCCCCC(=O)Nc1ccn([C@@H]2O[C@H](CO)[C@@H](O)[C@@H]2O)c(=O)n1
inactive: Potency [2] | Potency [3] | Potency [4] | Potency [5] | Potency [6] | Potency [11]
-93.7% [at 27.1 µM]: activity change, negative = inhibition [7]

CC[N+]1(C)C2CC(OC(=O)[C@H](CO)c3ccccc3)CC1[C@@H]1O[C@H]21 (stereo not given in full)
-33.5%: activity change, negative = inhibition [7]
inactive: Potency [2] | Potency [3] | Potency [4] | Potency [5] | Potency [6] | Potency [9]

C[C@H](CCC(=O)O)[C@H]1CC[C@H]2[C@@H]3[C@H](O)C[C@@H]4C[C@H](O)CC[C@]4(C)[C@H]3C[C@H](O)[C@]12C
inactive: activation [12] 1.14% | Potency [2] | Potency [3] | Potency [4] | Potency [5] | Potency [6] | Potency [7]

C[N+]1([O-])[C@H]2CC(OC(=O)C(CO)c3ccccc3)C[C@H]1[C@H]1O[C@H]12 (stereo not given in full)
inactive: Potency [2] | Potency [3] | Potency [4] | Potency [5] | Potency [6] | Potency [9]

CN[C@@H]1[C@H](O)[C@H](O[C@@H]2[C@H](O)[C@@H](O[C@H]3O[C@H]([C@@H](C)NC)CC[C@H]3N)[C@@H](N)C[C@H]2N)OC[C@]1(C)O
inactive: outcome [2] inactive [at 11.4 µM] | activity change, negative = cytotoxicity [3] -2.83% [at 11.4 µM] | outcome [4] inactive [at 11.4 µM] | activity change, negative = cytotoxicity [5] -14.2% [at 11.4 µM] | activity change, negative = cytotoxicity [6] -14.3% [at 11.3 µM]
-8.26% [at 11.3 µM]: activity change, negative = inhibition [7]
81.2%: parasite growth, % of DMSO control [13]
98.7%: parasite growth remaining, % of DMSO control (lower = more inhibition) [14]
196%: parasite growth, % of control (lower = inhibition) [15]

NC(=O)CCC1NC(=O)C(Cc2ccccc2)NC(=O)C(Cc2ccc(O)cc2)NC(=O)CCSSCC(C(=O)N2CCCC2C(=O)NC(CCCN=C(N)N)C(=O)NCC(N)=O)NC(=O)C(CC(N)=O)NC1=O (stereo not given)
-25.4% [at 27.1 µM]: activity change, negative = inhibition [7]
inactive: Potency [16] | Potency [2] | Potency [3] | Potency [4] | Potency [5] | Potency [6]

Fc1cccc(Br)c1NC1=NCCN1
inactive: Potency [2] | Potency [3] | Potency [4] | Potency [5] | Potency [6] | Potency [9]

CCCCC/C=C\C/C=C\C/C=C\CCCCC(=O)O
inactive: Potency [2] | Potency [3] | Potency [4] | Potency [5] | Potency [6] | activity change, negative = inhibition [10] 5.04% [at 3.26 µM]
-13.4% [at 114 µM]: activity change, negative = inhibition [7]

C[C@@](Cc1ccc(O)c(O)c1)(NN)C(=O)O
inactive: outcome [17] | Potency [18] | Potency [2] | Potency [3] | Potency [4] | Potency [5] | Potency [6] | Potency [7]

c1ccc2scnc2c1
inactive: outcome [1] | Potency [2] | Potency [3] | Potency [4] | Potency [5] | Potency [6]
-27.1%: activity change, negative = inhibition [7]

CC1(C)S[C@@H]2[C@H](NC(=O)COc3ccccc3)C(=O)N2[C@H]1C(=O)O
inactive: outcome [1] | Potency [2] | Potency [3] | Potency [4] | Potency [5] | Potency [6]
-8.38%: activity change, negative = inhibition [7]

CC1(C)C(C=C(Cl)Cl)C1C(=O)OCc1cccc(Oc2ccccc2)c1 (stereo not given)
-7.32% and -8.4%: max response [21]
inactive: activation [19] 2.68% and -0.215% and 2.06% | outcome [20] | Potency [22] | outcome [23] | Potency [24] | Potency [25]
